The list is not random: actives were taken first. Their share in the collection is about 1.8%.
GSTO1 inh: counter-screen for RBBP9 inhibitors: inhibitors of human GSTO1; P78417; recombinant GSTO1, activity-based probe fluorescence polarization; 1.1% of 300,000 active; inhibition, % at 5.96 µM; AID 1974;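 active = inhibition above the campaign mean inhibition plus 3 SD, cut at about 35% in these data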;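 note: 0% = GSTO1-1 with DMSO and 100% = wells lacking GSTO1-1 enzyme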
LYPLA2 inh: LYPLA2 (human) inhibition in PME1 counter-screen; O95372; recombinant LYPLA2, FP-Rh probe fluorescence polarization; inhibition, % at 5.9 µM; 0.38% of 320,000 active; AID 2177;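 active = inhibition above the screen-wide mean plus 3 SD, limit set per campaign, cut at about 26% in these data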;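 note: 0% = LYPLA2 with DMSO and 100% = wells lacking LYPLA2 enzyme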
Target sequence (O95372 whole entry, looked up): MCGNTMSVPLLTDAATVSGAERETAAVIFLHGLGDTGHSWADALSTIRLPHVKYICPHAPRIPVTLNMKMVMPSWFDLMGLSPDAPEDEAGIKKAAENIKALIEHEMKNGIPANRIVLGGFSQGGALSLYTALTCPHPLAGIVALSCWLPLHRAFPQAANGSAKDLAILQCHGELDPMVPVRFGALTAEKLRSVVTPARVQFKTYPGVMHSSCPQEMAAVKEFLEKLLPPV
LYPLA1 inh: counter-screen for PME1 inhibitors: inhibitors of human LYPLA1 | 0.16% of 320,000 active | recombinant LYPLA1, FP-Rh probe fluorescence polarization | O75608 | inhibition, % at 5.9 µM;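 active = inhibition above the mean of all tested compounds plus 3 SD, set per campaign, cut at about 14% in these data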;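 note: inhibitors block serine hydrolase probe labeling of LYPLA1 so polarization falls; 0% = enzyme with DMSO and 100% = wells lacking LYPLA1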
PME-1 primary: blocks human protein phosphatase methylesterase 1. 0.53% of 320,000 active. inhibition, % at 5.9 µM. AID 2130. recombinant PME-1, FP-Rh probe fluorescence polarization. Q9Y570;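 active = inhibition above the campaign mean of all compounds plus 3 SD, cut at about 26% in these data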;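 note: competitive labeling of PME-1 active site by serine hydrolase directed probe; 0% = PME-1 with DMSO and 100% = wells lacking PME-1 enzyme; inhibitors block probe labeling so polarization falls and inhibition rises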
Target sequence (Q9Y570 whole entry, looked up): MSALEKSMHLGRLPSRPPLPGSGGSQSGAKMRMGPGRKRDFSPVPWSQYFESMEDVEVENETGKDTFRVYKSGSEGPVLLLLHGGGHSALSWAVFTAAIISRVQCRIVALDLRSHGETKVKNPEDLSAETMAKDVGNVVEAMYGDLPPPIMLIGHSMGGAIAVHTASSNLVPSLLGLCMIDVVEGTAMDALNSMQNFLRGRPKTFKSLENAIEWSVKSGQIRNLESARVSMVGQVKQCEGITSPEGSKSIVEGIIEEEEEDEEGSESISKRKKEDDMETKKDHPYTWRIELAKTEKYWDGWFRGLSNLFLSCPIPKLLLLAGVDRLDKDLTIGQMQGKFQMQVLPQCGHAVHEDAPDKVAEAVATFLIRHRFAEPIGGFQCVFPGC
Fam108B inh: counter-screen for RBBP9 inhibitors: inhibitors of mouse Fam108B | recombinant Fam108B, FP-Rh probe fluorescence polarization | inhibition, % at 9.51 µM | 0.33% of 300,000 active | AID 1947;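 active = inhibition above the screen mean inhibition plus 3 SD, computed separately per campaign, cut at about 18% in these data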;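 note: inhibitors lower polarization as less probe binds the enzyme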
PAD4 inh: PAD4 (human) enzyme inhibition; Q9UM07; recombinant PAD4, RCA probe fluorescence polarization; inhibition, % at 6.36 µM; 0.41% of 330,000 active;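 active = percent inhibition above a cutoff equal to the mean of all tested compounds plus 3 SD, cut at about 15% in these data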;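 note: 0% = PAD4 with RCA probe and DMSO and 100% = probe without PAD4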
LYPLA1 confirm: counter-screen for PME1 inhibitors: confirmation of human LYPLA1 inhibitors; shares compounds with LYPLA1 inh; recombinant LYPLA1, FP-Rh probe fluorescence polarization; inhibition, % at 5.9 µM; 69% of 480 active; AID 2233;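 active = mean inhibition across replicates above the hit cutoff set in the primary screen, cut at about 15% in these data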;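 note: loss of FP-Rh probe labeling of LYPLA1 seen as lower polarization; 0% = LYPLA1 with DMSO and 100% = wells lacking LYPLA1 enzyme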
LYPLA2 conf: counter-screen for PME1 inhibitors: confirmation of human LYPLA2 inhibitors; shares compounds with LYPLA2 inh; AID 2232; 72% of 1,100 active; recombinant LYPLA2, FP-Rh probe fluorescence polarization; inhibition, % at 5.9 µM;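 active = mean inhibition across replicates above the hit cutoff set in the primary screen, cut at about 26% in these data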;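 note: blocked labeling of the enzyme by serine hydrolase FP-Rh probe lowers polarization; 0% = enzyme with DMSO and 100% = wells lacking LYPLA2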
Numbers without * were called inactive; nt = no result given.

SMILES | GSTO1 inh | LYPLA2 inh | LYPLA1 inh | PME-1 primary | Fam108B inh | PAD4 inh | LYPLA1 confirm | LYPLA2 conf
CC(C)c1ccc(NC(=O)NCc2ccccn2)cc1 | 2 | 28* | 4 | 5 | 0 | 5 | nt | -2
Cc1ccccc1C(=O)Nc1ccc(N2CCN(C(=O)c3ccco3)CC2)cc1 | -2 | 17 | 1 | 0 | -1 | 0 | nt | nt
O=C(NCC(=O)N1CCN(C/C=C/c2ccccc2)CC1)c1ccc(OC(F)F)cc1 | nt | 35* | 1 | -1 | nt | 0 | nt | 32*
COc1ccc(-n2nc(C(=O)NCC(=O)N3CCN(Cc4ccc5c(c4)OCO5)CC3)c3ccccc3c2=O)cc1OC | 13 | 74* | 50* | -17 | 1 | 2 | 63* | 82*
CCC1(CC)NC(=O)N(CC(=O)OCC(=O)Nc2cc(OC)ccc2OC)C1=O | nt | -1 | -1 | -4 | nt | -2 | nt | nt
COc1ccc(C)cc1NC(=O)c1ccccc1NS(=O)(=O)c1ccc(Cl)s1 | -26 | 1 | -7 | -2 | 6 | -4 | nt | nt
CCOC(=O)[C@H]1[C@H]2COc3cc(OC)ccc3[C@@H]2N2C(=O)CN(CCc3c[nH]c4ccccc34)C(=O)[C@@]12C | nt | 4 | -3 | 2 | nt | 0 | nt | nt
O=C(Cc1cccs1)N[C@@H]1c2ccccc2CC[C@H]1OCc1ccccc1 | nt | nt | nt | nt | nt | -8 | nt | nt
CCOC(=O)C1CCN(c2ncnc3c2nnn3Cc2ccccc2Cl)CC1 | -10 | 48* | 28* | 9 | 0 | -1 | 40* | 54*
CCC(CO)Oc1cc(NCc2ccc(C(C)(C)C)cc2)c2ncn(C(C)C)c2c1 (stereo not given) | nt | nt | nt | nt | nt | -7 | nt | nt
COc1ccc(N2CCN(C(=O)CNC(=O)c3cn(-c4ccccc4OC)c(=O)c4ccccc34)CC2)cc1 | 3 | 76* | 15* | 3 | -1 | -3 | 26* | 81*
CCCc1cc(=O)n2nc(N3CCC(C(=O)N4CCN(c5ccc(OC)cc5)CC4)CC3)sc2n1 | 1 | 51* | -7 | -8 | 1 | -1 | nt | 49*
CCc1nnc(NS(=O)(=O)c2ccc(N/C=C(\C=O)c3nc4cc(Cl)ccc4o3)cc2)s1 | -21 | 29* | 0 | 6 | -3 | -3 | nt | 43*
COc1ccc(S(=O)(=O)N(C)CC(=O)N2CCN(c3ccc(F)cc3)CC2)cc1OC | -1 | 37* | 22* | 3 | -2 | -3 | 21* | 33*
CO/N=C/c1ccc(N2CCN(C(=O)c3ccc(Cl)cc3Cl)CC2)c([N+](=O)[O-])c1 | -4 | 48* | 2 | 11 | -4 | -4 | nt | 50*
NS(=O)(=O)c1ccc(CCNC(=O)c2cc([N+](=O)[O-])ccc2N2CCCCC2)cc1 | 2 | 30* | 78* | 2 | -1 | 2 | 77* | 14
O=C(COc1ccccc1Cl)Nc1ccc(N2CCCC2)cc1 | 14 | 27* | 33* | 1 | -1 | -7 | 1 | -2
O=C1N=C(N2CCN(Cc3ccccc3)CC2)S/C1=C/c1cccs1 | -8 | 47* | 25* | -3 | -3 | -3 | 36* | 55*
Cc1cc(NS(=O)(=O)c2ccc(Nc3nc(-c4sc(NC(=O)c5ccccc5)nc4C)cs3)cc2)no1 | 9 | 59* | 41* | 81* | -9 | -15 | 37* | 37*
CC(C)CC1NC(=O)c2ccc(Cl)cc2-n2c1nc1ccc(Cl)cc1c2=O (stereo not given) | nt | nt | nt | nt | nt | 3 | nt | nt
COc1ccc(C(=O)NC(=S)Nc2ccc(CN3CCOCC3)cc2)cc1Cl | 3 | 60* | 22* | 2 | -3 | -3 | 21* | 46*
O=C(O)CCC(=O)N1CCc2cc(S(=O)(=O)N3CC=C(c4ccccc4)CC3)ccc21 | 3 | -2 | -4 | -4 | -10 | -6 | nt | nt
Cc1nc(Nc2ccc(F)cc2)nc(Nc2ccc(F)cc2)c1[N+](=O)[O-] | -9 | -5 | -3 | -6 | -16 | -1 | nt | nt
CC(C)CCNC(=O)NC(=O)COC(=O)/C=C/c1cccc([N+](=O)[O-])c1 | 12 | 30* | 25* | 5 | -2 | 1 | 31* | 32*
CC(=O)N1CCC2(CC1)C/C(=N\NC(=S)Nc1ccccc1C)c1cc(O)ccc1O2 | -31 | 48* | 17* | -3 | 0 | 2 | 29* | 55*
SMILES | GSTO1 inh | LYPLA2 inh | LYPLA1 inh | PME-1 primary | Fam108B inh | PAD4 inh | LYPLA1 confirm | LYPLA2 conf
O=C(CCCc1ccccc1)N1CCN(c2ccc([N+](=O)[O-])cc2)CC1 | -1 | 39* | 33* | 4 | 3 | -4 | 41* | 54*
Cc1cc(=O)oc2cc(OS(C)(=O)=O)ccc12 | 1 | -3 | 2 | -1 | -3 | -9 | nt | nt
CCc1nn(CC(=O)NC2CCN(Cc3ccccc3)CC2)c(=O)c2cc3cc(F)ccc3n12 | -6 | -5 | -1 | 2 | -1 | -2 | nt | nt
Cc1ccc(CN2CCN(/N=C\c3cccc([N+](=O)[O-])c3)CC2)cc1 | 0 | 28* | 17* | -5 | 0 | -3 | 19* | 35*
O=C(NC1CCN(Cc2ccc(Cl)cc2Cl)CC1)c1ccccc1 | 8 | 3 | 1 | 8 | 1 | 2 | nt | nt
CCC(=O)N1CCN(c2ccc(NC(=O)COc3ccc(C)cc3C)cc2)CC1 | 0 | -1 | 4 | -7 | -2 | -3 | nt | nt
COc1ccc(N2CCN(CCNC(=O)c3ccc(NC(=O)C4CCCO4)cc3)CC2)cc1 (stereo not given) | 1 | -1 | 3 | -4 | 1 | -1 | nt | nt
COc1ccc(NC(=O)CSc2nnc(-c3ccncc3)o2)c([N+](=O)[O-])c1 | 1 | -1 | 0 | 6 | 0 | -2 | nt | nt
CCOC(=O)C1CCCN(C(=O)c2ccc3nc(-c4cccc(OC)c4)oc3c2)C1 (stereo not given) | -3 | 56* | 7 | 1 | -5 | 2 | nt | 57*
O=C(c1cc(COc2cccc(C(F)(F)F)c2)on1)N1CCC(Oc2cccnc2)CC1 | 1 | 35* | 40* | 8 | -1 | 5 | 50* | 38*
O=C(CCS(=O)(=O)Cc1ccccc1)N1CCN(c2ccc([N+](=O)[O-])cc2)CC1 | 7 | 14 | 2 | 3 | -1 | -1 | nt | nt
CCC[C@@H]1C[C@@]1(CCC)[C@@H](NP(=O)(c1ccccc1)c1ccccc1)c1ccc(C(=O)OC)cc1 | -6 | -11 | -6 | 0 | -9 | 1 | nt | nt
O=[N+]([O-])c1cccc(/C=N/N2CCN(Cc3ccc(Cl)cc3)CC2)c1 | -2 | 41* | 29* | 7 | 0 | 1 | 37* | 53*
O=S(=O)(c1ccc(Cl)cc1)N1CCN=C1SCc1ccc(Cl)c(Cl)c1 | 2 | -4 | 2 | -4 | -2 | -2 | nt | nt
